Each structure is given as a SMILES string. In all, about 52,000 compounds went through this assay and about 4,300 (8.3%) were called active. Cut-off read from the data, not from the text of the source: active = survival mostly below about 52% (no sharp cut-off); inactive = mostly above about 56%. What follows is part of a selection rich in actives, with near analogues and random picks from the rest.

The assay relates to DeltatarO mutant. Put plainly: growth inhibition of S. aureus wild type versus tarO mutant, primary screen, teichoic acid synthesis inhibitors, RN4220, OD600 (AID 463173). As to conditions: OD600, 18 h, stronger effect = lower value, screened at 18.75 µg/mL (by protocol).
For the molecule `Cc1ccc(Cl)cc1-n1ncc2c(NCCC3=CCCCC3)ncnc21`, the survival is 91% (inactive).

In the case of `CCOc1cc2c(cc1OCC)C(CC(=O)O)N(C(=O)Nc1ccc(Br)c(C)c1)CC2` (stereo not drawn), the survival is 81% (inactive).

Regarding `O=C(NCc1ccccc1Cl)C1CCN(C(=O)N2CCOc3ccccc32)CC1`, the survival was 83% (inactive).

As to `CCOC(=O)c1c(C)oc2c1c(O)c(N=O)c1ccccc12`, the survival is 18% (active).

As for `Cc1ccc(Cn2cc(C(=O)c3ccc4c(c3)OCO4)c(=O)c3cc(C)ccc32)cc1`, the survival was 59% (inactive).

Turning to `Cc1ccc(OCCSc2nc3ccccc3n2CC(=O)N2CCOCC2)c(C)c1`, the survival is 93% (inactive).

With `C=CCNC(=O)C(C)N1CCN(C)CC1` (stereo not drawn), the survival was 73% (inactive).

Consider `CN(Cc1ccccc1)S(=O)(=O)c1ccc(F)c(C(=O)Nc2cc(Cl)cc(Cl)c2)c1`, for which the survival is 87% (inactive).

For `Cc1ccc(CSc2nnc(-n3c(=O)c(C#N)cc4c(=O)n5cccc(C)c5nc43)s2)cc1`, the survival was 101% (inactive).

For `CCN(c1ccccc1)c1ncnc2c1cnn2-c1ccc(C)cc1C`, the survival was 55% (inactive).

For the molecule `CN(C)CCN(Cc1ccco1)C(=O)c1cc2c(s1)-c1ccccc1OC2`, the survival was 69% (inactive).

Regarding `CSc1ccc(NC(=O)C2CCN(c3ncccn3)CC2)cc1`, the survival was 110% (inactive).

Take `COc1ccc(CCNC(=O)c2c(C)oc3nc(C)nc(N4CCOCC4)c23)cc1OC`: the survival was 102% (inactive).

On to `CCOc1ccc(OC(=O)c2c(-c3ccccc3Cl)noc2C)cc1`, for which the survival is 72% (inactive).

For the molecule `COc1ccc(CNC(=O)CN(c2ccccc2)S(=O)(=O)N(C)C)cc1`, the survival was 145% (inactive).

Take `Cc1cccc(NS(=O)(=O)c2ccc3c(c2)[C@H]2C=CC[C@H]2[C@@H](c2ccc(F)cc2)N3)c1`: the survival is 39% (active).

Turning to `Cc1ccc(-c2cnc(NC(=O)CCC(=O)N3CCCCC3)n2C)cc1`, the survival is 91% (inactive).

For `Cc1ccc(Cl)cc1N1CCN(C(=O)c2cc(S(=O)(=O)N3CCCCC3)cn2C)CC1`, the survival is 83% (inactive).

On to `COc1ccc(C(C(=O)NCc2ccccc2)N(C(=O)Cn2nnc3ccccc32)c2cccc(OC)c2)cc1` (stereo not drawn), for which the survival was 50% (inactive).

As to `Cc1ccccc1Nc1c(-c2ccc(Cl)s2)nc2c(C)cccn12`, the survival was 69% (inactive).

With `CN1CCC(OC(=O)c2ccc(Cl)cc2Cl)CC1`, the survival was 101% (inactive).

With `NNC(=O)CNC(=O)c1cccs1`, the survival is 79% (inactive).

For `COc1ccc(CCNC(=O)Cn2cc(C(=O)c3ccc(Cl)cc3)c(=O)c3ccc(C)nc32)cc1OC`, the survival is 79% (inactive).

`Cc1cccc(C)c1Nc1c(-c2ccsc2)nc2cccc(C)n12`: the survival is 54% (inactive).

With `Cc1ccc(C)c(NC(=O)c2cc(S(=O)(=O)NCc3ccccc3)ccc2F)c1`, the survival was 71% (inactive).

As to `CC(C)OCCCN(Cc1ccco1)C(=O)c1cc2c(s1)-c1ccccc1OC2`, the survival is -5% (active).

For `COc1ccc(C(=O)Nc2ccccc2-c2nc(-c3ccc(OC)cc3)no2)cc1`, the survival was 48% (inactive).

As for `CCCCNc1nc2c(c(=O)n(Cc3ccccc3)c(=O)n2C)n1C`, the survival was 66% (inactive).

For the molecule `Cc1ccc(S(=O)(=O)c2cc3cc(C(=O)Nc4ccc(C)cc4C)ccc3oc2=O)cc1`, the survival is 89% (inactive).

Turning to `CCc1ccccc1NC(=O)Cn1c(-c2nonc2N)nc2ccccc21`, the survival is 86% (inactive).

Regarding `CC(C)c1nn2c(=O)cc(COC(=O)c3ccc(NC(=O)COc4ccccc4)cc3)nc2s1`, the survival was 98% (inactive).

`CC(C)c1ccc(NC(=O)CCn2c(=O)c3cccn3c3ccccc32)cc1`: the survival is 57% (inactive).

`CCOC(=O)c1cc(OC(=O)c2cccc(F)c2)n(-c2ccccc2)n1`: the survival is 61% (inactive).

In the case of `Cc1cc(C)c2[nH]c(=O)c(C(c3nnnn3C(C)(C)C)N(CCc3ccc(F)cc3)Cc3ccco3)cc2c1` (stereo not drawn), the survival is 87% (inactive).

In the case of `COc1ccc(Cn2nnc3c(=O)[nH]c(C4CCN(C(=O)c5ccc(C)cc5)CC4)nc32)cc1OC`, the survival was 24% (active).

`COc1cccc(C(=O)Nc2ccc3nc(SCc4ccc(C)cc4)sc3c2)c1`: the survival is 64% (inactive).

As for `CCC1CN(C(=O)N2CCC(C(=O)NCc3ccc(N(C)C)cc3)CC2)c2ccccc2O1` (stereo not drawn), the survival was 73% (inactive).

As to `CCCCN(CCCNC(=O)CN1N=C(c2ccccc2)CCC1=O)c1ccccc1`, the survival is 88% (inactive).

As to `Cc1ccc(/C=C(\C#N)C(=O)NC2CCCCCC2)o1`, the survival was 92% (inactive).

In the case of `COC(=O)CSc1nnc(-c2cccc(O)c2)o1`, the survival was 82% (inactive).

Regarding `CC(=O)Nc1nonc1-c1nnc(SCC(=O)Nc2ccc(C)c(Cl)c2)n1C`, the survival was 60% (active).

With `Cc1cccc(C(=O)Nc2ccc(N3CCC(N4CCCCC4)CC3)c(C(=O)O)c2)c1`, the survival is 100% (inactive).

For `Cc1ccc(NC(=O)CCSCCc2ccccn2)cc1`, the survival was 93% (inactive).

Turning to `CCN1CCc2nc3sc(C(=O)Nc4cccc(Cl)c4C)c(N)c3cc2C1`, the survival is 125% (inactive).

As to `CCN1CCN(c2cc(C)c3cc(NC(=O)/C=C/c4ccc(C)cc4)ccc3n2)CC1`, the survival is 52% (inactive).

With `Cc1ccc2[nH]c3nc(NN)nnc3c2c1`, the survival was 77% (inactive).

For the molecule `COc1cccc(C2CC(=O)Nc3c2c(=O)n(C)c2nc4ccccc4n32)c1` (stereo not drawn), the survival was 67% (inactive).

Take `COCCCNC(=O)c1ccc2nc(Cc3ccc(OC)cc3)oc2c1`: the survival was 69% (inactive).

On to `Cc1nnc(SCc2ccccc2)n1N`, for which the survival was 61% (active).

Turning to `COc1ccc(CCN2C(=O)c3[nH]nc(-c4ccccc4O)c3C2c2ccccc2)cc1` (stereo not drawn), the survival is 22% (active).

As for `COc1ccc(N2CC(NC(=O)c3ccco3)CC2=O)cc1OC` (stereo not drawn), the survival was 89% (inactive).

`COc1ccc(CCNc2nc(-c3ccc(Cl)cc3)cc(C(F)(F)F)n2)cc1OC`: the survival is 8% (active).

For the molecule `COc1ccc(CN(C(=O)Cc2coc3ccc(C)cc23)C2CCS(=O)(=O)C2)cc1` (stereo not drawn), the survival is 67% (inactive).

Consider `Cc1ccc2nc(SCC(=O)Nc3ccc(C#N)cc3)[nH]c2c1`, for which the survival is 64% (active).

In the case of `CCc1ccccc1NC(=O)Cn1c(=O)n(CCc2ccccc2)c(=O)c2ccccc21`, the survival is 89% (inactive).

Regarding `COc1ccc(CCNC(=O)c2cc3c(=O)n(C)c4ccccc4c3s2)cc1OC`, the survival was 65% (inactive).

With `CCOC(=O)c1ccc(NC(=O)c2nc(S(=O)(=O)Cc3ccccc3)ncc2Cl)cc1`, the survival was -2% (active).

`O=C(NCCc1ccccc1)C(=O)Nc1cccc(Br)c1`: the survival is 68% (inactive).

Values taken from PubChem BioAssay AID463173 (ICCB-Longwood Screening Facility, Harvard Medical School, 2010).
